Bioassay records (PubChem)
Sampled rows, rich in hits. Any-hit rate of the full collection: about 2.9%.
rCAG RNA binder – r(CAG) repeat RNA binding. AID 651821. TO-PRO-1 dye displacement fluorescence. actives 1.3% (n = 370,000). inhibition, % at 3 µM;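 active = inhibition above the plate cutoff, the mean of all test compounds on that plate plus 3 SD, cut at about 35% in these data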;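 also: 0% = DMSO alone and 100% = 100 µM mitoxantrone as full dye displacement; higher means more dye released from RNA so lower well fluorescence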
PAFAH1B3 FP inh – inhibitors of human PAFAH1B3; recombinant PAFAH1B3, FP-rhodamine probe, fluorescence polarization; inhibition, % at 3.39 µM; actives 0.28% (n = 340,000); AID 492972;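 active = inhibition above the screen-wide average of all tested compounds plus 3 SD, cut at about 25% in these data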;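 also: 0% = enzyme with DMSO only and 100% = wells lacking PAFAH1B3 protein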
Target sequence (Q15102 whole entry, looked up): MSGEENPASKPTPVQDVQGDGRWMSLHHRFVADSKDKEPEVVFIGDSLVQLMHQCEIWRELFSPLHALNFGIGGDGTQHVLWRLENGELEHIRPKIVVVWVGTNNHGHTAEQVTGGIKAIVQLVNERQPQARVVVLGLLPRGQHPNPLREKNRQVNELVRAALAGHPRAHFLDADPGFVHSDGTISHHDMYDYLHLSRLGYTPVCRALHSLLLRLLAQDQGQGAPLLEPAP
PAFAH2 FP inh – inhibitors of human PAFAH2; Q99487; recombinant PAFAH2, FP-rhodamine activity probe, fluorescence polarization; inhibition, % at 3.39 µM; actives 0.99% (n = 340,000); AID 492956;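 active = inhibition above the mean over all tested compounds plus 3 SD, cut at about 30% in these data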;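 also: inhibitors block probe labeling of enzyme so polarization drops; 0% = enzyme with DMSO and 100% = wells lacking PAFAH2 protein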
EBNA-1 inh – blocks EBNA-1 binding to DNA. inhibition, % at 14.8 µM. actives 0.34% (n = 300,000). EBNA-1 DNA binding, fluorescence polarization; in the data active = inhibition above about 28%
PAFAH1B2 inh – blocks human PAF acetylhydrolase 1b catalytic subunit 2; P68402; recombinant PAFAH1B2, FP-rhodamine activity probe, fluorescence polarization; actives 1.2% (n = 340,000); inhibition, % at 3.39 µM;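 active = inhibition above the mean of all tested compounds plus 3 SD, cut at about 24% in these data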;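 also: 0% = enzyme with DMSO and 100% = wells lacking PAFAH1B2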
ZTA counter – blocks Epstein-Barr virus ZTA, an EBNA-1 counter-screen. P03206. ZTA-DNA binding, fluorescence polarization. inhibition, % at 11 µM. actives 0.15% (n = 320,000). AID 2234; in the data active = inhibition above about 33%
Target sequence (P03206 whole entry, looked up): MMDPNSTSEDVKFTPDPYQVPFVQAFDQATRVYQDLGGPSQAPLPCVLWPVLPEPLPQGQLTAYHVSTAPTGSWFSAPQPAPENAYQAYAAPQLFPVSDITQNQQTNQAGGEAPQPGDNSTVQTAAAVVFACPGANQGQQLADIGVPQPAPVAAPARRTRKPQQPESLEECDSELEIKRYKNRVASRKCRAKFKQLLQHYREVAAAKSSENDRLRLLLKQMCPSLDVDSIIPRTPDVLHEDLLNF
rCAG bind conf – r(CAG) RNA repeat binding, confirmation. shares compounds with rCAG RNA binder. TO-PRO-1 dye displacement fluorescence. inhibition, % at 3 µM. actives 70% (n = 4,300). AID 652065;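 active = inhibition above a per-plate cutoff, the mean inhibition of sample wells plus 3 SD, cut at about 35% in these data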;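 also: loss of TO-PRO-1 fluorescence as compound displaces dye from 1x1 AA loop RNA; 0% = DMSO only wells and 100% = 100 µM mitoxantrone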
DNA CAG counter – disrupts DNA CAG TO-PRO-1 complex, flagging rCAG hits. shares compounds with rCAG RNA binder. d(CAG) DNA oligo TO-PRO-1 dye displacement, fluorescence. inhibition, % at 3 µM. actives 94% (n = 4,300). AID 652068;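 active = inhibition above its plate's cutoff, the mean test-well inhibition plus 3 SD, cut at about 4.8% in these data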;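 also: 0% = DNA dye mix with DMSO and 100% = 100 µM mitoxantrone; hits displace the dye from DNA and so lower well fluorescence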
DNA CAG DR – disrupts DNA CAG TO-PRO-1 complex in dose response; DNA CAG/GTC duplex TO-PRO-1 dye displacement fluorescence; IC50, µM; actives 20% (n = 250); shares compounds with rCAG RNA binder; in the data active = IC50 below about 10 µM
The depositor's hits bear a star.

For COc1ccc(NC(=O)CSc2nc(O)cc(=O)n2-c2ccccc2)cc1 the results were rCAG RNA binder 38*, PAFAH1B3 FP inh 1, PAFAH2 FP inh -3, PAFAH1B2 inh 2, rCAG bind conf 14 and DNA CAG counter 7.5*.
For O=C(OCc1cccc([N+](=O)[O-])c1)c1cc(=O)[nH]c2ccccc12 the results were EBNA-1 inh 7 and ZTA counter 12.
`CCNC(=O)C[C@H]1CC[C@H]2[C@@H](COc3ccc(NC(=O)Nc4ccccc4)cc3C(=O)N2C)O1` gave rCAG RNA binder 2.
Screening CCOc1cc(C=O)ccc1OCC(N)=O returned rCAG RNA binder -2, PAFAH1B3 FP inh -1, PAFAH2 FP inh 1, EBNA-1 inh -3, PAFAH1B2 inh 2 and ZTA counter -10.
`Cn1c(Cc2cccs2)nnc1SCC(=O)Nc1ccc(OCc2ccccc2)cc1` gave rCAG RNA binder 3.
For O=C1[C@@H](c2ccccc2)CC[C@@H]2C=CC[C@H]3CCN1[C@@H]32 the results were rCAG RNA binder 4.
`O=C(Cc1cccc(C(F)(F)F)c1)NCc1ccc(Cl)cc1` gave rCAG RNA binder -4, PAFAH1B3 FP inh 7, PAFAH2 FP inh -2, EBNA-1 inh -3, PAFAH1B2 inh 5 and ZTA counter -9.
Screening O=C(O)c1ccccc1NS(=O)(=O)c1cccc(-n2sc3ccccc3c2=O)c1 returned rCAG RNA binder 72*, PAFAH1B3 FP inh 12, PAFAH2 FP inh 20, EBNA-1 inh -3, PAFAH1B2 inh 14, ZTA counter 4, rCAG bind conf 74*, DNA CAG counter 34* and DNA CAG DR 7.2*.
Screening Cc1cc(C)c2nc(NNC(=O)c3ccc(S(=O)(=O)N4CC(C)CC(C)C4)cc3)sc2c1 (stereo not drawn) returned rCAG RNA binder 43*, PAFAH1B3 FP inh 8, PAFAH2 FP inh 8, EBNA-1 inh -1, PAFAH1B2 inh 17, ZTA counter -4, rCAG bind conf 49* and DNA CAG counter 24*.
Cc1cccc(-n2ccc(=O)c(C(=O)Nc3ccc(S(=O)(=O)Nc4onc(C)c4C)cc3)n2)c1 was read as rCAG RNA binder 39*, PAFAH1B3 FP inh 5, PAFAH2 FP inh -3, EBNA-1 inh 7, PAFAH1B2 inh 3, ZTA counter -6, rCAG bind conf 43* and DNA CAG counter 12*.
Screening CC(C)NC(=O)c1onc(CSc2ccccc2)c1C(=O)O returned rCAG RNA binder 1, PAFAH1B3 FP inh 8, PAFAH2 FP inh 3, EBNA-1 inh 3, PAFAH1B2 inh 0 and ZTA counter -20.
For COc1ccc(-c2csc(NC(=O)c3ccccc3F)c2C(=O)O)cc1 the results were rCAG RNA binder 48*, PAFAH1B3 FP inh 6, PAFAH2 FP inh 6, EBNA-1 inh -1, PAFAH1B2 inh 7, ZTA counter 11, rCAG bind conf 32 and DNA CAG counter 6.1*.
For CN1C(=O)c2cc(NC(=O)Nc3ccccc3F)ccc2OC[C@H]2O[C@@H](CC(=O)NCc3ccc(-c4ccccc4)cc3)CC[C@@H]21 the results were rCAG RNA binder 10.
COc1ccc(-c2nnc(SCC(=O)Nc3ccc(S(=O)(=O)Nc4nccs4)cc3)n2-c2ccc(OC)cc2)cc1 was read as rCAG RNA binder 64*, rCAG bind conf 58* and DNA CAG counter 28*.
COc1ccc(Cl)cc1NC(=O)C(C)OC(=O)c1ccc(NS(=O)(=O)c2ccc3[nH]c(=O)[nH]c3c2)cc1 (stereo not drawn) was read as rCAG RNA binder 39*, PAFAH1B3 FP inh -19, PAFAH2 FP inh -32, EBNA-1 inh 20, PAFAH1B2 inh -12, ZTA counter 3, rCAG bind conf 49* and DNA CAG counter 17*.
CS(=O)(=O)c1ccc2c(c1)sc1nc(=O)c(/C=C3/C=CC(=O)C(O)=C3)c(N)n12 was read as rCAG RNA binder 39*, PAFAH1B3 FP inh 28*, PAFAH2 FP inh 58*, EBNA-1 inh 10, PAFAH1B2 inh 53*, ZTA counter 0, rCAG bind conf 48* and DNA CAG counter 18*.
Screening C=CCN(CC#CC(=C)C)Cc1ccccc1 returned rCAG RNA binder -2.
Cc1ccccc1S(=O)(=O)N1C(c2ccc(Cl)c(Cl)c2)CC=C(C(=O)O)C1c1cccc(Br)c1 (stereo not drawn) was read as rCAG RNA binder 86*, rCAG bind conf 85* and DNA CAG counter 57*.
For COc1ccc(CCNC(=O)c2cc(-c3cc(Cl)ccc3O)n[nH]2)cc1OC the results were rCAG RNA binder 8, PAFAH1B3 FP inh 0, PAFAH2 FP inh 0, EBNA-1 inh -7, PAFAH1B2 inh 2 and ZTA counter 4.
Screening O=C(CSc1ccc2c(c1)OCCO2)Nc1ccc(Br)cn1 returned rCAG RNA binder -3, PAFAH1B3 FP inh 4, PAFAH2 FP inh 0, EBNA-1 inh 3, PAFAH1B2 inh -2 and ZTA counter 3.
For O=C(Nc1ccc(Cl)c(Cl)c1)N[C@@H]1CC[C@@H](CCn2cc(C3CCCCC3)nn2)O[C@@H]1CO the results were rCAG RNA binder 8.
For COC(=O)C1CN(Cc2ccc(OC)cc2)CCS(=O)(=O)N1Cc1cn(Cc2ccc(F)cc2)nn1 (stereo not drawn) the results were rCAG RNA binder 0.
O=S(=O)(c1ccc2[nH]c3c(c2c1)CCCC3)N1CCCCC1 was read as rCAG RNA binder 18, PAFAH1B3 FP inh 5, PAFAH2 FP inh 7, EBNA-1 inh -5, PAFAH1B2 inh 5 and ZTA counter 1.
COc1ccc(-c2nnc(SCC(=O)Nc3cccc4ccccc34)n2Cc2ccco2)cc1 was read as rCAG RNA binder 9.
For COC(=O)c1cc2c(c3c4ccccc4n(S(=O)(=O)c4ccc(OC)cc4)c13)C(=O)N(Cc1ccccc1OC)C2 the results were rCAG RNA binder 18.
For COc1ccc(-n2c(SCC(=O)Nc3ccc(Cl)cc3)nc(O)c(Cc3ccccc3)c2=O)cc1 the results were rCAG RNA binder 62*, PAFAH1B3 FP inh 3, PAFAH2 FP inh 1, EBNA-1 inh 11, PAFAH1B2 inh -1, ZTA counter 1, rCAG bind conf 54* and DNA CAG counter 20*.
Screening N#Cc1c(SCC(=O)Nc2nc3ccccc3s2)sc2c(O)cc(=O)[nH]c12 returned rCAG RNA binder 63*, PAFAH1B3 FP inh 28*, PAFAH2 FP inh 35*, PAFAH1B2 inh 19, ZTA counter -20, rCAG bind conf 60*, DNA CAG counter 26* and DNA CAG DR 9.3*.
